Screening results from PubChem.
An excerpt weighted towards active compounds, which were near 1.3% of everything screened.
FadD28 FP inh: inhibitors of Mycobacterium tuberculosis FadD28 bisubstrate binding; FadD28 bisubstrate probe binding, fluorescence polarization; inhibition, % at 12.5 µM; 0.22% of 360,000 active; in the data active = inhibition above about 8.5%, passing the limit was not always enough
Rv3671c inh: inhibits the M. tuberculosis serine protease Rv3671c; P9WHR9; inhibition, % at 5.96 µM; 0.048% of 320,000 active; AID 2606; in the data active = inhibition above about 38%;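 note: extracellular domain of Rv3671c used as enzyme; 0% = enzyme with DMSO and 100% = no enzyme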
Mtb UGM inh: Mtb UDP-galactopyranose mutase inhibition. inhibition, % at 10 µM. purified UGM, fluorescence polarization probe displacement. 0.06% of 320,000 active. AID 504406. P9WIQ1; in the data active = inhibition above about 10%, passing the limit was not always enough
BJeLR viability: kills HRASV12-expressing BJeLR cells; BJeLR (HRASV12) viability, CellTiter-Glo ATP luminescence, 48 h; inhibition, % (concentration not given with the values); 0.17% of 300,000 active; AID 1554; in the data active = inhibition above about 50%
RecA intein inh: inhibitors of M. tuberculosis RecA intein splicing. inhibition, % (test concentration not listed). P9WHJ3. 0.75% of 290,000 active. AID 2221. cell-free RecA intein splicing, fluorescence; in the data active = inhibition above about 30%;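 note: 0% = vehicle wells and 100% = reference inhibitor control wells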
Target sequence (P9WHJ3 whole entry, looked up): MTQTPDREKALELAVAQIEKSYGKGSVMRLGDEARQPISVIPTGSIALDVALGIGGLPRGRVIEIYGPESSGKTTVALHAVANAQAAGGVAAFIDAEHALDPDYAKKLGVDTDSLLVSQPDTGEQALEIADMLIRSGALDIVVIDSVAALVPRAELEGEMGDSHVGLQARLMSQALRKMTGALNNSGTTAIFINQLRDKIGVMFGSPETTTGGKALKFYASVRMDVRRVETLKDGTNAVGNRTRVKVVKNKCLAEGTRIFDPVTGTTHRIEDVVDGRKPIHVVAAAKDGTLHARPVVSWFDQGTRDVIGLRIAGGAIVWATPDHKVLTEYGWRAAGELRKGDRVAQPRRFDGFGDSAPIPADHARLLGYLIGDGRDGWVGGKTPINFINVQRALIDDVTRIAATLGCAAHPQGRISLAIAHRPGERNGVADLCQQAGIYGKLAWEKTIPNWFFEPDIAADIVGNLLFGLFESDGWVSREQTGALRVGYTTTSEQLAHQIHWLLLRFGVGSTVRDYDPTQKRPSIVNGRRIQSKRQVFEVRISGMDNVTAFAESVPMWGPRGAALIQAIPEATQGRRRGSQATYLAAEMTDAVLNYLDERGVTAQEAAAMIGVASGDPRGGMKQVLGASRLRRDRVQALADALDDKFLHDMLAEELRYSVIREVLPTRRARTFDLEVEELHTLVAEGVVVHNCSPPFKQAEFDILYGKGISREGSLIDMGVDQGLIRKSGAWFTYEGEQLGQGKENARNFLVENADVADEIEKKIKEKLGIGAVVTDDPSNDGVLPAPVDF
PrP 5UTR inh: inhibition of PrP 5' UTR reporter expression; 0.35% of 340,000 active; inhibition, % (concentration not given with the values); cell-based PrP 5' UTR mRNA reporter, plate reader; in the data active = inhibition above about 52%; note: 0 = median of the neutral control wells
Starred values were filed as active, the others as inactive; nt = no result shown; ! = not active in a repeat.

SMILES	FadD28 FP inh	Rv3671c inh	Mtb UGM inh	BJeLR viability	RecA intein inh	PrP 5UTR inh
O=C(c1cccs1)N1C[C@@H](n2cc(C3CC3)nn2)[C@H](O)C[C@@H]1c1ccc(Cl)cc1	-5.5	nt	nt	nt	nt	nt
CCN(c1ccccc1)S(=O)(=O)c1ccc(Cl)c(NC(=O)COC(=O)c2ccc(O)cc2)c1	-0.1	-15.8	1.1	-11.0	4.1	-3.5
COc1cc(/C=C2\S/C(=N/S(=O)(=O)Cc3ccccc3)NC2=O)c([N+](=O)[O-])cc1OC	3.3	-0.9	-3.1	5.4	-22.0	-19.9
C/C(=N\NC(=O)c1cccc(N/N=C(\C)c2cc(O)ccc2O)c1)c1cc(O)ccc1O	1.1	-8.9	3.1	16.3	23.9	-20.7
Cc1onc(-c2ccccc2)c1C(N)=O	0.8	7.7	-2.1	-1.1	-4.4	-27.3
CC(=O)c1c(C)[nH]c(C(=O)OCC(=O)c2ccc(Br)cc2)c1C	-1.5	nt	nt	nt	nt	nt
CC(c1nnnn1C(C)(C)C)N(Cc1cccnc1)Cc1ccccc1Cl (configuration not stated)	-3.6	0.2	-2.4	-9.3	3.3	-22.4
CCSC1=N/C(=C\c2ccc(-c3ccccc3[N+](=O)[O-])o2)C(=O)S1	1.2	-3.1	2.4	-1.0	-6.5	-19.4
Cc1nc([N+](=O)[O-])c(Sc2nc3ccccc3[nH]2)n1Cc1ccccc1	-1.2	12.8	3.9	-7.4	37.6*	-23.8
COC(=O)Cn1cc(C=C2C(=O)NC(=O)NC2=O)c2ccccc21	-0.5	-16.5	-0.4	-0.8	-3.6	-13.6
Cc1ccc(NC(=O)CN2C(=O)S/C(=C\c3cccn3-c3cccc(C(=O)O)c3)C2=O)cc1C	-0.6	-3.6	1.0	0.4	nt	-15.6
COc1ccc(OC)c(/C=C2\Oc3cc(OCC(=O)N4CCC[C@H]4C(=O)O)ccc3C2=O)c1	-0.4	1.8	12.4*	-8.6	-3.0	-70.7
O=C(O)CNC(=O)C1(NC(=O)OCc2ccccc2)CCCC1	-0.4	nt	nt	nt	nt	9.1
Cc1ccc(C(=O)Nc2ccc(CC(=O)O)cc2)o1	-4.0	-0.1	1.8	-3.2	-0.4	-21.0
CCCS(=O)(=O)NC(=O)C1(C)CCN(C(=O)/C=C/c2ccccc2)C1 (configuration not stated)	-3.5	nt	nt	nt	nt	nt
Cc1cccc(NC(=O)Cn2c(=O)oc3cc(S(=O)(=O)N4CCCC4)ccc32)n1	14.3*	-6.1	5.9	1.5	-2.6	-4.9
O=C(/C=C/c1cccc2ccccc12)c1ccncc1	-4.9	-7.1	-1.7	70.8*	6.2	-14.2
CCCn1cnnc1CNC(=O)[C@H]1O[C@@H](n2ccc(=O)[nH]c2=O)[C@H](O)[C@@H]1O	1.3	nt	nt	nt	nt	nt
CCOc1ccccc1N(CC(=O)Nc1ccccc1Br)S(=O)(=O)c1ccccc1	-7.6	nt	nt	nt	nt	nt
CC(=O)N[C@H]1[C@H]([C@H](O)[C@H](O)CO)O[C@](O)(C(=O)O)C[C@@H]1O	-0.7	nt	nt	nt	nt	-24.5
CCCCn1c(N)c(C(=O)NCc2cccs2)c2nc3ccccc3nc21	0.0	-53.2	0.8	-6.3	75.5*	-15.2
CCOC(=O)/C(=C\c1cccnc1)C(=O)c1cc(C(C)=O)c(Nc2ccccc2)s1	-2.6	-7.0	-1.1	52.5*	20.5	-21.0
CCC1=NN2C(=N)/C(=C\c3cccn3-c3ccc(OC)cc3)C(=O)N=C2S1	-1.4	-10.7	13.8*	14.6	5.9	-27.4
O=C1NC(=S)S/C1=C\c1cc(Cl)cc(Cl)c1O	33.0*	nt	nt	nt	nt	-21.7
NC(Cc1cc(O)c(O)cc1O)C(=O)O (configuration not stated)	nt	30.3	1.5	nt	nt	nt
SMILES	FadD28 FP inh	Rv3671c inh	Mtb UGM inh	BJeLR viability	RecA intein inh	PrP 5UTR inh
O=C(NNC(=O)c1ccc([N+](=O)[O-])cc1)c1ccc(NS(=O)(=O)c2cccs2)cc1	19.0*	-7.3	-2.5	nt	nt	-18.9
CCCC1=NN2C(=N)/C(=C\c3cc(C)n(Cc4ccccc4)c3C)C(=O)N=C2S1	-0.7	3.5	-3.5	4.1	-4.2	-5.2
Cc1ccc(C)c(NS(=O)(=O)c2ccc(-c3cnc(C4CC4)o3)cc2)c1	-1.6	-27.3	-1.6	52.3*	11.9	13.1
Fc1cccc(Cc2c(-c3ccc(Cl)cc3)nc3ccc(Br)cn23)c1	-5.6	nt	nt	nt	nt	nt
CC(C)n1c(O)c(N=Nc2ccc(Cl)c(C(=O)O)c2)c2ccccc21	11.3*	-7.5	-0.1	3.8	6.3	-23.9
CCOc1cc(/C=C2\C(=O)N(c3nc(-c4ccc(Br)cc4)cs3)N=C2c2ccccc2)ccc1O	26.7*	17.7	-0.9	16.3	3.7	-32.2
COc1ncnc2c1ncn2CCCN1CCN(C(=O)C2CC2)CC1	-0.4	nt	nt	nt	nt	nt
O=S(=O)(Nc1ccccc1OC(F)F)c1ccc(S(=O)(=O)N2CCCC2)cc1	-0.5	-2.7	1.3	nt	nt	-24.6
Cc1cccc(C(=O)NNC(=O)c2ccc(NS(=O)(=O)c3cccs3)cc2)c1C	12.6*	-5.5	1.2	nt	nt	-18.3
Cn1cnc([N+](=O)[O-])c1Sc1nnc(-c2cccnc2)n1C	0.2	nt	2.6	-5.2	38.7*	-25.9
O=C(c1ccc(CS(=O)(=O)c2ccc(Br)cc2)o1)N1CCOCC1	-1.6	-7.9	0.7	0.7	-0.3	-16.8
CCN(CC)CCCNC(=O)c1cc(-c2ccccc2)c(N2CCCCC2)s1	-1.2	8.6	-0.4	50.9*	5.0	nt
COc1cccc(NC(=O)Nc2ccc(C(C)(C)C)cc2)c1	19.1*	nt	nt	-1.5	-2.3	-57.8
CCCC1=NN2C(=N)/C(=C\c3ccc(SCc4ccco4)o3)C(=O)N=C2S1	14.1*	-41.0	-1.9	-6.0	-0.8	-24.3
O=C(CCl)Nc1sccc1C(=O)c1ccccc1	-2.4	-10.7	3.1	17.0	56.6*	2.4
COC(=O)c1ccc(COc2ccc(/C=N/Nc3cccc(C(=O)O)c3)cc2)cc1	11.3*	-0.9	0.6	4.9	5.7	-41.6
COc1cccc(NS(=O)(=O)c2ccc3c(c2)C2C=CCC2C(c2ccc(C(=O)O)cc2)N3)c1 (configuration not stated)	21.6*	20.0	2.8	-3.5	13.3	-16.9
CCCNC(=O)N(C)C[C@@H]1Oc2cc(C#CC(C)(C)O)ccc2S(=O)(=O)N([C@H](C)CO)C[C@H]1C	-2.2	nt	nt	nt	nt	nt
COc1cc(NC(=O)CCl)ccc(=O)c1	-2.0	nt	nt	nt	nt	nt
Cc1ccc(S(=O)(=O)Nc2ccc(Nc3nccn4c(-c5ccc6ccccc6c5)cnc34)cc2)cc1	-2.2	nt	nt	nt	nt	nt
Cc1cc(C(=O)COc2cccc3cccnc23)c(C)n1C	-1.3	-2.9	16.3*	0.4	-3.5	-22.4
O=C(CSc1ccc(Cl)cc1)N1CCOCC1	14.7*	-5.3	2.2	-0.2	2.5	-5.4
O=C(O)c1ccc(-c2ccc(/C=C3\NC(=O)N(Cc4ccc(Cl)cc4)C3=O)o2)cc1Cl	16.5*	nt	nt	-1.6	-29.2	-10.0
Cc1ccc(NC2=C(Cl)C(=O)OC2OC(=O)c2ccco2)cc1C (configuration not stated)	-7.0	-5.2	-1.9	0.6	54.0*	-0.3
